Experimental data as given in the supplement of paper PMC6555819.

Each sequence was assayed on VDR:RXRa (NR concentration 270 nM, RXRa partner concentration 90 nM) (assay: PBM binding z-score (relative to random genomic background probes); higher = stronger binding; sequences stand for … in GC…GCGATTGACAGCGTAGAATGAAGG).
Experimental: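 Protein-binding microarray (Agilent 4x180K custom design, double-stranded 60-nt probes: 5' GC cap, 34-nt variable region, 24-nt constant primer region; full probe sequence given). Purified or IVT nuclear receptor:RXRα heterodimers (3:1 NR:RXRα, mostly 270:90 nM) or homodimers were incubated for 1 h in PBS with 2% milk and no ligand, then detected with Alexa488 antibodies. Fluorescence from o1-orientation probes (~5 replicates averaged) was converted to z-scores against 500 random hg19 background probes. Variable regions are seed direct-repeat (DR0–DR5) sites, all their single-nucleotide variants and half-site ablations.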
With ATATGGAGGTTAGCTGGGGTCATTCAGACTAGGC the PBM binding z-score was 6.86. GGAACGAGGGCATTCGAGTTGATAGCATGGCGAT showed a PBM binding z-score of 3.76. Sequence CGTCCAAGGTCACAGGAGGTCAGTGAAGACAGAT has a PBM binding z-score of 6.62. CCTACTGGGTCATTCAGAGGTCATTGATCATATG gave a PBM binding z-score of 6.25. CGTCAAAGTTCAACTAAGGTAACGTATAGCACGC showed a PBM binding z-score of 4.92. For CAATCTAGGTCACAGAGGTCAAAGTCCGTGCGTA, the PBM binding z-score was 8.07. CGAACTAGGTCAAAGGACAGTGACAGGCGACGTA was tested, and the PBM binding z-score was 1.47. ATCGAAAGGGCGTGAGGTGAGTATACAGAAAGGC gave a PBM binding z-score of 0.49. ATATGTAGGTTCGGGTCATTCAGAAAGTAGGGAA showed a PBM binding z-score of 3.72. For CGAACTAAGTCAAAGGACAGTGAAAGGCGACGTA, the PBM binding z-score was -0.259. Work on CAGAGTAGGTTACGAGGGGGCATTCAGTGCGAAT yielded a PBM binding z-score of 5.33. Sequence TCATATAGGTGAAAGGTGAAAGTCGGTGTGGTAA has a PBM binding z-score of 2.12. Sequence TCGAGTAGGTTACGGGGGCATTCGGGGATGAAGA has a PBM binding z-score of 4.16. CAAACTAGGTCAAAGGTCAACGTCGAGCCAACCA gave a PBM binding z-score of 6.69. With CGAACTAGGACAAAGGACAGTGAAAGGCGACGTA the PBM binding z-score was -0.353. TCTTGTAGGTCAAAGGTTAAGAAAGCCGAAGCCT gave a PBM binding z-score of 4.54. In the case of CCTACTGGGCGAAGGTCATTGATCAGTCAAAGCA, the PBM binding z-score is reported as 2.18. CCTAGTTGGTCAGGAGGTCACAAACCGGATATGA was tested, and the PBM binding z-score was 3.4. In the case of CCGAGCAGGTTACGAGGGGGCATTCAGTGCGAAT, the PBM binding z-score is reported as 5.27. With ATCTCTAGGTAACAAGGTCAGTGAAAGAGAGGAC the PBM binding z-score was 2.12. With CCTACAGGGCCAAAGGTCATTGATTCCAATGCTC the PBM binding z-score was 5.03. CCTCGGAGGACAGAAGGTCAGATCTGTCCGCTTT showed a PBM binding z-score of 0.977. Work on CAAACTAGGCCAAGGTCAAAGTCGGTTTGTGCCA yielded a PBM binding z-score of 4.19. CGAACTAGGTCACCAGGACAGTGAAGAGGTTGGA showed a PBM binding z-score of 1.93. With CCGAGTAGGGTACGAGGGGGCATTCAGTGCGAAT the PBM binding z-score was 4.33. For TCTAGCTGGTCACGGAGGTCACACACGACGGGTA, the PBM binding z-score was 6.05. CGTCCAAGGTCAAAGGTCAGTAAAGAGATGACGG was tested, and the PBM binding z-score was 6.53. With GCTAGTTTGTCAGTAAAAGGTCACACACCGGTCG the PBM binding z-score was 3.95. With TCTAGTAGGTTACGGGGGCATTCAGGGATGAAGA the PBM binding z-score was 4.39. GGAACGGGGGCAAGTTGATAGCAGAGTTTGATGG gave a PBM binding z-score of 3.44. CGTCCAAGGTCAATGCAAGGTCAGTGAAAGCATT gave a PBM binding z-score of 6.14. In the case of ATATGTAGGTTAGGTTCATTCAGAAAGTAGGGAA, the PBM binding z-score is reported as 4.01. For CGAACTAGGTCACCCGGACAGTGAAGAGGTTGGA, the PBM binding z-score was 2.69. CTATGTAGGTTAAGGGGGTCATTCTGTTTGAAAG gave a PBM binding z-score of 7.27. CGTCCAAGGTCATAGGAGGTCACTGAAGACAGAT showed a PBM binding z-score of 7.05. Sequence ACTAGTTGGTCAGCTGAGGTCACACAAAATTCGG has a PBM binding z-score of 4.79. CCGAGTAGGTTACGTGGGGGCATTCAGTGCGAAT showed a PBM binding z-score of 5.48. With TCGAGTAGGTTACGGGGGCATTCATGGATGAAGA the PBM binding z-score was 3.71. Work on TAGCCTAGGTGATTGGGCCAGTATAGTACGCATC yielded a PBM binding z-score of -0.57. CCGAGTAGGTTACAAGGGGGCATTCAGTGCGAAT showed a PBM binding z-score of 5.11.
